The results in this text go back to PubChem BioAssay.

The source made the active and inactive calls.

For one assay, the target named is Albumin (Bos taurus) (UniProt P02769). Briefly: bovine serum albumin binders on microarray, profiling panel, artefact control for SMM control protein annotation, biochemical, small-molecule microarray, Alexa647 label, 635/667 nm fluorescence (AID 1118).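 Note: score merges 667 nm emission intensity and signal-to-noise per printed compound spot.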 Conditions: BSA-A647 binding, fluorescence 635 nm, higher = more signal.
Chain of Albumin (Bos taurus) (P02769 whole entry, looked up): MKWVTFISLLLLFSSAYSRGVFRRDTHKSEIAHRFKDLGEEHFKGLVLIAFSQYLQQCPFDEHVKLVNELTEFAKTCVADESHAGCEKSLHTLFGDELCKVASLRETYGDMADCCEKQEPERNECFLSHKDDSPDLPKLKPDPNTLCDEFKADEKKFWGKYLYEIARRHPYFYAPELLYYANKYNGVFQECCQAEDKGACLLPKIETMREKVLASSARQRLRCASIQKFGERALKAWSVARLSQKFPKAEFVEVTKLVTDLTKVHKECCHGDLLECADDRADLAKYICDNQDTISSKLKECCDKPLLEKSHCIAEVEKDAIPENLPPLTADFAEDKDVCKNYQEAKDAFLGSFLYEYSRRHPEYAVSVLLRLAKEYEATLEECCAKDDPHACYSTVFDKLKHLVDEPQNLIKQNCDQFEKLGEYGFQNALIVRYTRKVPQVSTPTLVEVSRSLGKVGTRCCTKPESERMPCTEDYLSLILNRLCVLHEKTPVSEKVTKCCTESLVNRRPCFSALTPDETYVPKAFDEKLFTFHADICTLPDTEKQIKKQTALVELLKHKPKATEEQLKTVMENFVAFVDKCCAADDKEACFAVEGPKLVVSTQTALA
Assay [1] is described as follows: small-molecule microarray binders of probe aXIP, primary screen, biochemical, NeuroSMM set, 635/667 nm fluorescence (AID 1119).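 Note: probe is the protein aXip251-270 applied at 1 µg/mL to compound-printed slides; binding of probe to printed compounds measured as 667 nm fluorescence plus signal to noise.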 To be noted: higher = more signal, called active from +8 up or from −8 down.
Assay [2] in a line: small-molecule binders of probe aNOTCH3, primary screen, biochemical, small-molecule microarray, 635/667 nm fluorescence (AID 1120).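 Note: probe is a biotin-tagged antibody raised against NOTCH3 rather than NOTCH3 protein; score merges spot fluorescence near 667 nm with spot signal to noise.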 To be noted: higher = more signal.
A short description of assay [3]: small-molecule binders of probe aNOTCH2, primary screen, biochemical, small-molecule microarray, 635/667 nm fluorescence (AID 1121).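 Note: score merges feature fluorescence read at 667 nm with its signal to noise.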 To be noted: higher = more signal.
In assay [4] the target is Carbonic anhydrase 2 (Homo sapiens) (UniProt P00918). Briefly: CAII small-molecule binders, profiling panel, biochemical, small-molecule microarray, Alexa647-labelled CAII (AID 1122). To be noted: CAII-A647 binding fluorescence, higher = more signal.
Assay [5] can be described thus: COS7 lysate on small-molecule microarray, probe aHis, 635 nm (AID 1123).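 Note: z-score combines 667nm fluorescence intensity with signal-to-noise per printed compound spot.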 To be noted: COS7 cell lysate, fluorescence, higher = more signal.
Assay [6] can be described thus: compound binding in COS7 lysate, probe aLAP1, primary screen, cell lysate, small-molecule microarray (AID 1124).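 Note: lysate comes from COS7 cells expressing LAP1 and is applied at 0.3 µg/mL; score merges spot fluorescence near 667 nm with signal-to-noise over triplicate slides.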 Conditions: probe aLAP1, fluorescence, higher = more signal.
A further assay deals with Sam68 (KHDRBS1). Briefly: Sam68 small-molecule binders, primary screen, biochemical, small-molecule microarray, 635 nm fluorescence (AID 1125).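 Note: score merges 667 nm channel intensity with signal to noise over triplicate slides.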 To be noted: small-molecule microarray binding, higher = more signal.
Assay [7] relates to Chordin-like protein 2 (CHRDL2). Briefly: CHRDL2 small-molecule binders, primary screen, biochemical, small-molecule microarray, 635 nm fluorescence (AID 1126).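 Note: printed compound slides probed with Chrdl2 protein at 4 µg/mL for 1 h at 4 C; score merges 667 nm emission intensity with signal to noise over three replicate slides.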 To be noted: small-molecule microarray binding, fluorescence 635 nm; higher = more signal.
In assay [8] the target is Concanavalin-A (Canavalia ensiformis) (UniProt P02866). Briefly: ConA small-molecule binders, primary screen, artefact control for SMM control protein annotation, biochemical, small-molecule microarray, Alexa647 label, 635 nm (AID 1127).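 Note: z combines 667 nm emission intensity with signal-to-noise across three replicate slides.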 To be noted: ConA-A647 binding fluorescence, higher = more signal.
Chain of Concanavalin-A (Canavalia ensiformis) (P02866 whole entry, looked up): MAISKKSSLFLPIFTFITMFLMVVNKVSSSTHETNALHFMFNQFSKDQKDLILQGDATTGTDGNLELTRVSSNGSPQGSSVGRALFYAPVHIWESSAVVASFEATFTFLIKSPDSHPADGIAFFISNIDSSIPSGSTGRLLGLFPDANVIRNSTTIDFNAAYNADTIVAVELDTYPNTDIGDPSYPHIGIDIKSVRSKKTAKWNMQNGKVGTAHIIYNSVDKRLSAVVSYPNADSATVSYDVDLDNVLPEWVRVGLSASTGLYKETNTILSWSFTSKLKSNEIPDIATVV
The nature of assay [9]: anti-His antibody binders, primary screen, artefact control for SMM control protein annotation, biochemical, small-molecule microarray, 635 nm fluorescence (AID 1128).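 Note: score merges feature fluorescence with signal-to-noise for each printed compound spot.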 To be noted: anti-His Alexa647 antibody binding, higher = more signal.
Assay [10] concerns Human papillomavirus type 1a E7 protein (residues 1-88). Kind of assay: HPV1a E7 small-molecule binders, primary screen, biochemical, small-molecule microarray, residues 1-88, 635 nm (AID 1129). Conditions: small-molecule microarray binding, fluorescence 635 nm; higher = more signal.
For assay [11], the target named is Focal adhesion kinase 1 (Homo sapiens) (UniProt Q05397). Kind of assay: small-molecule microarray binders of FAK, primary screen, biochemical, 635/667 nm fluorescence, BSA, DTT (AID 1130).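 Note: composite of spot emission at 667 nm and signal to noise over triplicate slides.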 To be noted: PTK2 binding, 635 nm fluorescence, higher = more signal.
Chain of Focal adhesion kinase 1 (Homo sapiens) (Q05397 whole entry, looked up): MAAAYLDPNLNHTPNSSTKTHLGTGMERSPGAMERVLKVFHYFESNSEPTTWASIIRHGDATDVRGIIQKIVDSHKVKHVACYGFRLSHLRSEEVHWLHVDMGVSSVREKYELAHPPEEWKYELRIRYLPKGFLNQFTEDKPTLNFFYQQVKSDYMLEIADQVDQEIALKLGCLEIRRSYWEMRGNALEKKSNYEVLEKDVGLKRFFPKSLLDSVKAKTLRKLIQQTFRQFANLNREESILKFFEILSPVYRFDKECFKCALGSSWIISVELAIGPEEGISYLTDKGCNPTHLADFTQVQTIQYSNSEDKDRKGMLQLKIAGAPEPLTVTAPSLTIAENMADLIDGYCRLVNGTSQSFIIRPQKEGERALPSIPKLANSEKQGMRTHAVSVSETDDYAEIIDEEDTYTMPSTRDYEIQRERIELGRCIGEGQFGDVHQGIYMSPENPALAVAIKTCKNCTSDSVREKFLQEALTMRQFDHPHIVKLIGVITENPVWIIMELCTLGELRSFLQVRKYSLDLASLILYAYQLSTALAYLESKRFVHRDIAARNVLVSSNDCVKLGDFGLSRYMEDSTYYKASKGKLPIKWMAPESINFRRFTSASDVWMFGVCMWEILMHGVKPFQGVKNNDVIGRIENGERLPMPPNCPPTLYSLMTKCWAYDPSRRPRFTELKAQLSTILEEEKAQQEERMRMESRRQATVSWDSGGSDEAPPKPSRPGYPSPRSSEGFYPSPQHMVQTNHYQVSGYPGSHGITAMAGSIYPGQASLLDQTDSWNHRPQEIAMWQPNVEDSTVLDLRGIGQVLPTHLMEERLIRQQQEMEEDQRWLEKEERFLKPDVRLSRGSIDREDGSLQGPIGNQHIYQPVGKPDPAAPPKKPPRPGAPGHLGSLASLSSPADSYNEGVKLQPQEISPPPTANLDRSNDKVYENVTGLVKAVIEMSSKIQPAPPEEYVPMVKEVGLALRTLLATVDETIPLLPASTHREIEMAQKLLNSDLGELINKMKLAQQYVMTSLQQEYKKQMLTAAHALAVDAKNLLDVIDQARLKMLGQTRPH
The subject of assay [12] is Fibrinogen (Alexa647-labelled). Briefly: fibrinogen binders on compound microarrays, profiling panel, artefact control for SMM control-protein annotation, biochemical, small-molecule microarray, 635/667 nm fluorescence (AID 1131).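 Note: z-score merges 667 nm fluorescence with per-spot signal-to-noise over triplicate slides.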 Conditions: fibrinogen-A647 binding fluorescence, higher = more signal.
Assay [13] concerns the target Follistatin (Homo sapiens) (UniProt P19883). Briefly: follistatin binders on small-molecule microarrays, primary screen, biochemical, small-molecule microarray, 635/667 nm fluorescence (AID 1132). To be noted: FST binding, 635 nm fluorescence, higher = more signal.
In assay [14] the target is Fibroblast growth factor 2 (Homo sapiens) (UniProt P09038). Briefly: FGF2 binders on small-molecule microarrays, primary screen, biochemical, small-molecule microarray, 635/667 nm fluorescence (AID 1133). To be noted: small-molecule microarray binding, FGF2, fluorescence 635/667; higher = more signal.
Chain of Fibroblast growth factor 2 (Homo sapiens) (P09038 whole entry, looked up): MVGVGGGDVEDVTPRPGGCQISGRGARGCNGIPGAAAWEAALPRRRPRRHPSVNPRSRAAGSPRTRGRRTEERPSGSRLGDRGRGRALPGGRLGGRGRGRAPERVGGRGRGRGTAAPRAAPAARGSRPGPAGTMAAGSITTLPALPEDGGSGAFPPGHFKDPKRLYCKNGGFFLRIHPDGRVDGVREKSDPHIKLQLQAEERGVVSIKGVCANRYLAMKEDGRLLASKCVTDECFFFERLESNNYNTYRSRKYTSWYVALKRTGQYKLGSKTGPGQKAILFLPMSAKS
Assay [15] is described as follows: mitochondrial membrane potential change in A549 cells, profiling panel, cell-based, JC-1 fluorescence, basal, 24 h, 100 nL (AID 1138).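 Note: A549 lung adenocarcinoma cells under basal conditions with no added stimulus; test concentration not given here.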 To be noted: higher = more signal.
In another assay the test system is Lefty1. Kind of assay: Lefty1 binders on small-molecule microarrays, primary screen, biochemical, small-molecule microarray, 635/667 nm fluorescence (AID 1139). To be noted: small-molecule microarray binding, fluorescence 635/667; higher = more signal.
Assay [16] deals with wheat germ agglutinin (Triticum aestivum), Alexa647-labelled. Briefly: wheat germ agglutinin binders on compound microarrays, profiling panel, artefact control for SMM control-protein annotation, biochemical, small-molecule microarray, 635/667 nm fluorescence (AID 1140).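 Note: score merges 667 nm feature emission with signal to noise over triplicate slides.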 Conditions: WGA-A647 binding, 635 nm fluorescence, higher = more signal.
The target of assay [17] is Luciferin 4-monooxygenase (Photinus pyralis) (UniProt P08659). Briefly: firefly luciferase enzyme inhibitors, primary screen, biochemical, luminescence, purified enzyme, 2006 set (AID 1141).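 Note: cell-free assay with purified firefly luciferase at 100 ng per well in PBS; test concentration not given here.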 To be noted: SteadyGlo luminescence, 30 min, higher = more signal, called active from +8 up or from −8 down.
Chain of Luciferin 4-monooxygenase (Photinus pyralis) (P08659 whole entry, looked up): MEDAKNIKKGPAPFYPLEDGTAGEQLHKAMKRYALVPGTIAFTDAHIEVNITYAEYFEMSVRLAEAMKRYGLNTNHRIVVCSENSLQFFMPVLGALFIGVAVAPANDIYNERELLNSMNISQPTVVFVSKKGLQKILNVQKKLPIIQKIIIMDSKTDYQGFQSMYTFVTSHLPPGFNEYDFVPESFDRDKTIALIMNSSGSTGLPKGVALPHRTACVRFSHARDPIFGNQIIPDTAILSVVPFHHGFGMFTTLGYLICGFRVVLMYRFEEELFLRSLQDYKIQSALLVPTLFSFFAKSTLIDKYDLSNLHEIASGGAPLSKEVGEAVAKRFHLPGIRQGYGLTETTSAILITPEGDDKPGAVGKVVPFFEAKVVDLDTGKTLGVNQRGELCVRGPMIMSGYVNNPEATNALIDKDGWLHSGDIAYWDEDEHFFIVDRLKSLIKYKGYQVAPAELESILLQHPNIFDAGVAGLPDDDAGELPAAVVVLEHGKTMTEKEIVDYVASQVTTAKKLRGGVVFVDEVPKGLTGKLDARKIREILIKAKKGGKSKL

Chain of Follistatin (Homo sapiens) (P19883 whole entry, looked up): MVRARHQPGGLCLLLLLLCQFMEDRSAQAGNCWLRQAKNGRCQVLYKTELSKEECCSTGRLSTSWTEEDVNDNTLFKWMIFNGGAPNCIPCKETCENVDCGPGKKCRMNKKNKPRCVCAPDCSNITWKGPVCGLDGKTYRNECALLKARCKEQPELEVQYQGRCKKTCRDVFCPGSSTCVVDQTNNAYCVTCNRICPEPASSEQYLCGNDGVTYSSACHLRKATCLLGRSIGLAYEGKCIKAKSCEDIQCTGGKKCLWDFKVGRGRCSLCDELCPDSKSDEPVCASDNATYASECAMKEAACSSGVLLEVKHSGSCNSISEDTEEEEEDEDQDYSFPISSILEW

Turning to `CC(C)c1ccc(NN2C(C(O)c3cccc(O)c3)C=CC3C(=O)N(c4ccccc4)C(=O)C32)cc1` (stereo not given), the composite z-score amounted to 1 with Albumin (Bos taurus); 0.374 in [2]; 0.0572 in assay [3]; 0.798 in assay [4]; 2.53 in assay [5]; 0.279 in [6]. For the same compound, the composite z-score with Sam68 (KHDRBS1) is 1.35; in [7], -0.678; in assay [8], 1.14; in [9], 1.16; in [10] it was 1.25; in assay [11] it was 0.781. Also, the composite z-score is 0.992 in [12]; 1.35 in [13]; -0.179 in [14]; 0.61 in the assay on Lefty1; 0.754 in [16]. The composite Z-score in assay [1] is 1 (inactive). Further, the z-score is 0.116 in [15] and -0.824 (inactive) in assay [17].
Turning to `COC(=O)[C@@]1(Cc2ccc(F)cc2)[C@H]2c3cc(C(=O)N4CCCC4)n(Cc4cccc5ccccc45)c3C[C@H]2CN1C(=O)c1ccccc1`, the composite z-score was determined as 1.08 with Albumin (Bos taurus); 0.535 in assay [2]; 0.173 in assay [3]; 0.533 in assay [4]; 3.22 in assay [5]; 0.513 in [6]. The composite z-score with Sam68 (KHDRBS1) is 1.07; in [7] it was -0.411; in [8] it was 0.405; in assay [9], 1.98; in [10] it was 1.28; in assay [11], 2.08. Also, the composite z-score is 0.83 in assay [12]; 0.0834 in assay [13]; -0.426 in assay [14]; -0.0668 in the assay with Lefty1; 1.06 in assay [16]. Moreover, the composite Z-score in assay [1] was -0.421 (inactive). Moreover, the z-score in assay [15] was 0.917; in assay [17], 0.943 (inactive).
On to `COC(=O)[C@@]1(Cc2ccc(OC)cc2)[C@H]2c3cc(C(=O)N(C)C)n(Cc4c(OC)[nH]cc(C)c4=O)c3C[C@H]2CN1C(=O)c1ccccc1`, for which the composite z-score with Albumin (Bos taurus) was 0.589; in assay [2], 1.04; in assay [3], 0.107; in assay [4], 0.881; in [5], 1.57; in assay [6] it was -0.155. In addition, the composite z-score in the assay with Sam68 (KHDRBS1) was -0.0964; in [7], -0.218; in [8], -0.172; in assay [9], -0.13; in assay [10], 0.66; in [11], 0.66. The composite z-score in assay [12] was 0.324; in [13], 0.326; in assay [14] it was -0.123; with Lefty1, -0.144; in assay [16] it was 0.59. Besides, in assay [1], the composite Z-score was 0.0562 (inactive). Besides, the z-score in assay [15] is 0.539; in [17], 0.151 (inactive).
Regarding `CCOC(=O)C[C@H]1[C@H](OC(=O)c2ccc(-c3ccccc3)cc2)[C@@H](NC(=O)c2ccc3ccccc3c2)c2cc(OCCCO)ccc2N1C(=O)Cc1ccc(OC)cc1`, the composite z-score was 0.605 in the assay with Albumin (Bos taurus); -0.063 in [2]; -0.11 in assay [3]; -0.0752 in [4]; 0.484 in assay [5]; 0.188 in assay [6]. In addition, the composite z-score in the assay with Sam68 (KHDRBS1) is 0.41; in assay [7] it was -0.887; in [8], -0.101; in [9], -0.034; in assay [10], 0.401; in assay [11], 0.463. Moreover, the composite z-score is 0.536 in [12]; -0.187 in assay [13]; -0.0546 in [14]; -0.154 in the assay with Lefty1; -0.006 in assay [16]. In assay [1], the composite Z-score was -0.608 (inactive). For the same compound, the z-score in [15] is -0.0901; in [17], 1.13 (inactive).
For `CC(C)(C)N1CC=CC23O[C@@H]4C=CCOC(=O)[C@@H]4[C@H]2C(=O)N(CCCCCO)[C@@H]3C1=O` (stereo not given in full), the composite z-score with Albumin (Bos taurus) was 0.485; in assay [2], -0.406; in assay [3] it was -0.229; in [4] it was 0.82; in [5] it was 0.121; in [6] it was 1.25. The composite z-score with Sam68 (KHDRBS1) is -0.87; in assay [7], -0.612; in assay [8], -2.63; in assay [9], 3.57; in assay [10] it was -1.45; in [11] it was -0.758. Moreover, the composite z-score in assay [12] was -2.1; in assay [13] it was -0.889; in [14], -0.326; in the assay on Lefty1, -1.17; in assay [16], -1.31. In assay [1], the composite Z-score is 1.1 (inactive). In addition, the z-score is -0.879 in [15] and 0.107 (inactive) in [17].
`CC(C)c1ccc(NN2C(C(O)c3ccc(N(C)C)cc3)C=CC3C(=O)N(c4ccccc4)C(=O)C32)cc1` (stereo not given): the composite z-score is 0.961 in the assay with Albumin (Bos taurus); 0.432 in assay [2]; 0.0147 in [3]; 0.393 in [4]; 2.76 in assay [5]; -0.161 in [6]. In addition, the composite z-score is 1.29 in the assay with Sam68 (KHDRBS1); -0.0118 in assay [7]; 1.16 in assay [8]; 0.435 in [9]; 1.24 in [10]; 0.0061 in [11]. In addition, the composite z-score was 0.96 in assay [12]; 1.25 in [13]; -0.321 in assay [14]; 0.273 with Lefty1; 0.923 in assay [16]. Also, the composite Z-score in assay [1] was -0.343 (inactive). For the same compound, the results for the z-score in assay [15] and in assay [17] were 0.594 and -0.943 (inactive), respectively.
